Assay outcomes (PubChem BioAssay)
Sampled rows, rich in hits. Any-hit rate of the full collection: about 19%.
ELG1 DNA repair – ELG1-dependent DNA repair inhibition; HEK293T ELG1-luciferase reporter, luminescence, 16 h; DNA damage induced by 5-fluorouridine; Potency, µM (highest dose often 46.1 µM), for inactives: at the highest dose activity change, negative = inhibition, most hits filed as inhibitors; 330,000 tested, 2.3% active; AID 504467; also: potency is read from the fitted curve at half-maximal effect; nearly all actives have a fitted effect of over 55% in size
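5-Fluorouridine DNA damage + compound/DMSO, 2,000 cells/well, 16 h, 37 °C/5% CO2. ONE-Glo, 30 min RT, luminescence. Readout = decrease in reporter signal.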
Giardia kill – kills Giardia lamblia | activity change, % at 7.66 µM, hits read low | 340,000 tested, 0.15% active | Giardia lamblia trophozoite viability | AID 540267; in the data active = activity change below about -80%; inconclusive = between about -30% and that limit;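 also: parasites exposed to compound for two days anaerobically before the ATP read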
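Luminescence from cellular ATP indicates surviving trophozoites (100 cells/well) following 48 hrs anaerobic compound treatment at 37 deg C; signal develops 15-30 min at room temperature.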
TDP1 cell noCPT – qHTS for Inhibitors of human tyrosyl-DNA phosphodiesterase 1 (TDP1): qHTS in cells in absence of CPT. DT40 Tdp1-/- hTDP1 cells, no CPT, ATP luminescence, 48 h. Potency, µM (highest dose often 46.2 µM), inactives show at the highest dose activity change, negative = growth inhibition, most hits filed as inhibitors. 420,000 tested, 15% active. AID 686978, 2013; also: potency is read from the fitted curve at half-maximal effect; nearly all actives have a fitted effect of over 55% in size
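Growth kinetics read by CellTiter-Glo luminescence after ≥48 hr at 37 °C. Cells: DT40 Tdp1-/- stably carrying human TDP1, 400 per well, compound exposure in the absence of CPT (DMSO vehicle).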
TDP1 block – TDP1 (human) enzyme inhibition; Q9NUW8; recombinant TDP1, AlphaScreen DNA substrate cleavage; Potency, µM (top dose mostly 130 µM), for inactives: at the top dose activity change, negative = inhibition, most hits filed as inhibitors; 350,000 tested, 0.28% active; also: potency is read from the fitted curve at half-maximal effect; nearly all actives have a fitted effect of over 40% in size
Target sequence (Q9NUW8 whole entry, looked up): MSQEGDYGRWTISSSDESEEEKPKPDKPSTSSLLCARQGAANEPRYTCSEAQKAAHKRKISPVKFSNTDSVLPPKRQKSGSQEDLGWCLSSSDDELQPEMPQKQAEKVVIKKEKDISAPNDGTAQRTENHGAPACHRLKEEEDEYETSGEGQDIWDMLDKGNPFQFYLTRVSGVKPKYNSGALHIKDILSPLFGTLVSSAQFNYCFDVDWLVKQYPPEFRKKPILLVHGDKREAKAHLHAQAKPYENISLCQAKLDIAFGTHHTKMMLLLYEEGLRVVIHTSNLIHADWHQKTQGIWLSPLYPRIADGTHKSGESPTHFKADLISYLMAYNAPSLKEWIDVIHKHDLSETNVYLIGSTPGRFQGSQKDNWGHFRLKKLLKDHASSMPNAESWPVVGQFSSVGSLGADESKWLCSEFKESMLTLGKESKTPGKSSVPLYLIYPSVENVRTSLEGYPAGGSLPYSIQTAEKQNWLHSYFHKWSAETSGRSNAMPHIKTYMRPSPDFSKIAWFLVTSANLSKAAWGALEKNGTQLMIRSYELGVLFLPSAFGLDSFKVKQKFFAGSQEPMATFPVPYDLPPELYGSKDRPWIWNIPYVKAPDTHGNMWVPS
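E. coli-derived human Tdp1, 1 nM final. Cpd preinc 15 min RT; substrate 15 nM final, 5 min RT; AS bead mix 10 ug/ml final, 10 min RT. Signal loss = tyrosine-FITC cleavage. No-enzyme wells = max signal.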
IL-1B inflam inh – blocks inflammasome-driven IL-1 beta release | THP-1 LPS/ATP IL-1B secretion, AlphaLISA, 16 h; hits give low values | activity change, % at 57.5 µM | 360,000 tested, 4.7% active | AID 743279; in the data active = activity change below about -50%; inconclusive = mostly about -30% to -49%
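THP-1 cells pretreated 1 hr with compounds (up to 57.5 uM final), then stimulated with LPS (250 ng/mL final) plus ATP (1.25 mM final); secreted IL-1B measured by AlphaLISA after 16 hr, decreased signal indicating inhibition.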
DT40 TDP1 CPT – growth inhibition of DT40 Tdp1-/-;hTDP1 cells with camptothecin (screen for TDP1 inhibitors). chicken DT40 Tdp1-/-;hTDP1 cells + 20 nM CPT, ATP luminescence, 48 h. Potency, µM (titrated, usually from 46.2 µM), for inactives: top-dose activity change, negative = growth inhibition, hits mostly inhibitors. 420,000 tested, 12% active; also: potency is read from the fitted curve at half-maximal effect; nearly all actives have a fitted effect of over 55% in size
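Chicken DT40 Tdp1-/- cells complemented with human TDP1, 400 cells/well, exposed to compounds plus 20 nM camptothecin for at least 48 h at 37 C; viability read as ATP content by CellTiter-Glo luminescence.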
The depositor's hits bear a star; [ ] = another dose, or the depositor's remark. Unless noted, calls follow the shape of the dose curve; as a rule, active = well fitted curve in the direction sought with a large enough effect; inconclusive = small, poorly fitted or top-dose-only effect, or another doubt; inactive = no such curve, though single readings can be large; an effect the other way counts as inactive or inconclusive. % is scaled to controls: 0 for no effect and ±100 for the full control effect.

CCOC(=O)c1ccc(NC(=O)C(=O)NCC2(c3ccc(OC)cc3)CCOCC2)cc1 was read as ELG1 DNA repair inconclusive, Giardia kill 52, TDP1 cell noCPT 15µM*, IL-1B inflam inh -24 and DT40 TDP1 CPT inconclusive.
Screening Cc1ccc(S(=O)(=O)ON2C(=O)c3ccccc3C2=O)c(C)c1 returned ELG1 DNA repair -22%, Giardia kill 1, TDP1 cell noCPT 1µM*, TDP1 block 0%, IL-1B inflam inh -78* and DT40 TDP1 CPT 0.82µM*.
CCc1ccc2oc(=O)cc(CN3CCN(c4ccc(F)cc4)CC3)c2c1 was read as ELG1 DNA repair inconclusive, Giardia kill -1, TDP1 cell noCPT 16µM*, TDP1 block 5%, IL-1B inflam inh 11 and DT40 TDP1 CPT inconclusive.
`COc1ccc2cc(C(=O)C3CCCN(C(=O)CCc4cnn(C)c4)C3)ccc2c1` (stereo not given) gave ELG1 DNA repair inconclusive, Giardia kill -1, TDP1 cell noCPT inconclusive, IL-1B inflam inh -57* and DT40 TDP1 CPT inconclusive.
`CCC(C(=O)NCCC(C)C)N(C(=O)Cn1nnc(-c2ccc(C)cc2)n1)c1cccc(O)c1` (stereo not given) gave TDP1 cell noCPT 16µM*, TDP1 block -4% and DT40 TDP1 CPT inconclusive.
`O=C1CC(=O)N(Cc2ccco2)C(=S)N1` gave ELG1 DNA repair 3%, Giardia kill -14, TDP1 cell noCPT -3%, TDP1 block 2.5µM*, IL-1B inflam inh 6 and DT40 TDP1 CPT -4%.
Screening COc1ccc(N(C(=O)c2ccco2)C(C(=O)NC2CCCC2)c2ccccc2)cc1 (stereo not given) returned ELG1 DNA repair 0%, Giardia kill 21, TDP1 cell noCPT inconclusive, IL-1B inflam inh -8 and DT40 TDP1 CPT inconclusive.
For CCOC(=O)C(=O)c1csc(NC(=O)COc2ccc(N(C)S(=O)(=O)c3ccc(F)cc3)cc2)n1 the results were ELG1 DNA repair -9%, Giardia kill -15, TDP1 cell noCPT -3%, TDP1 block 4%, IL-1B inflam inh 8 and DT40 TDP1 CPT -9%.
Screening Cc1ccc(Oc2ccc(S(=O)(=O)N3CCOCC3)cc2C(N)=O)c(-n2nc3ccccc3n2)c1 returned ELG1 DNA repair inconclusive, Giardia kill -27, TDP1 cell noCPT 4.1µM*, TDP1 block 6%, IL-1B inflam inh 46 and DT40 TDP1 CPT 3.7µM*.
For CCOc1ccc(-c2cc3c(=O)n(Cc4nc(-c5cccc(OC)c5OC)oc4C)ccn3n2)cc1Cl the results were TDP1 cell noCPT -1%, TDP1 block 1% and DT40 TDP1 CPT -5%.
Screening C=C1[C@@H](CCO)N(S(=O)(=O)C(C)(C)C)C[C@@H]1C returned Giardia kill 6, TDP1 cell noCPT -8%, IL-1B inflam inh -1 and DT40 TDP1 CPT -9%.
`Cc1cc(NC(=O)CCc2nc3cccnc3n2-c2ccccc2)ccc1Br` gave TDP1 cell noCPT inconclusive, TDP1 block 1% and DT40 TDP1 CPT inconclusive.
For COc1ccc(C(=O)CC(=O)C(=O)Nc2cc(OC)ccc2OC)cc1 the results were ELG1 DNA repair -2%, Giardia kill 10, TDP1 cell noCPT inconclusive, IL-1B inflam inh 18 and DT40 TDP1 CPT -2%.
`O=C(Nc1nnc(-c2ccco2)o1)c1ccc(Br)s1` gave TDP1 cell noCPT inconclusive, IL-1B inflam inh 12 and DT40 TDP1 CPT inconclusive.
COc1ccc(/C=C/C(=O)NC2=NCCS2)cc1OC was read as ELG1 DNA repair inconclusive, Giardia kill -10, TDP1 cell noCPT inconclusive, TDP1 block 2%, IL-1B inflam inh -24 and DT40 TDP1 CPT -29%.
`COC(=O)[C@H]1C[C@@]2(O)CN(S(=O)(=O)c3ccc(C)cc3)C[C@@]2(OC(=O)Nc2c(C)noc2C)C[C@H]1C(=O)OC` gave TDP1 cell noCPT -15%, IL-1B inflam inh -6 and DT40 TDP1 CPT -1%.
`CCN(CC)c1ccc(/C=N/Nc2ccccc2)c(O)c1` gave ELG1 DNA repair 28%, Giardia kill -1, TDP1 cell noCPT inconclusive, TDP1 block 8%, IL-1B inflam inh 15 and DT40 TDP1 CPT inconclusive.
CCOC(=O)N1CCN(S(=O)(=O)c2ccc(C(=O)N(CCCN(C)C)c3nc4ccc(OC)cc4s3)cc2)CC1 was read as ELG1 DNA repair 11%, Giardia kill 4, TDP1 cell noCPT inconclusive, TDP1 block 6%, IL-1B inflam inh inconclusive and DT40 TDP1 CPT inconclusive.
Screening Cc1cccc(NC(=O)CSc2c3c(nc4ccccc24)CCC3)n1 returned ELG1 DNA repair 10%, Giardia kill 6, TDP1 cell noCPT inconclusive, TDP1 block 1%, IL-1B inflam inh -6 and DT40 TDP1 CPT inconclusive.
Screening O=C(NCCc1ccccc1)c1ccc2c(c1)OCCO2 returned ELG1 DNA repair inconclusive, Giardia kill -81*, TDP1 cell noCPT -15%, TDP1 block 2%, IL-1B inflam inh -10 and DT40 TDP1 CPT -8%.
For COc1cc(OC)c(NC(=O)c2cn(C)c(=O)c3cc(OC)c(OC)cc23)cc1Cl the results were TDP1 cell noCPT -14%, TDP1 block 0% and DT40 TDP1 CPT -9%.
For CC(C)(C)c1ccc(CN(Cc2ccco2)Cc2nnnn2C2CCCC2)cc1 the results were ELG1 DNA repair -4%, Giardia kill 6, TDP1 cell noCPT 15µM*, TDP1 block 3%, IL-1B inflam inh -8 and DT40 TDP1 CPT 21µM*.
For CCN(Cc1ccccc1)S(=O)(=O)c1ccc(C(=O)N(CCCN(C)C)c2nc3cc(OC)ccc3s2)cc1 the results were ELG1 DNA repair inconclusive, Giardia kill -1, TDP1 cell noCPT 23µM*, TDP1 block -1%[0.505 µM], IL-1B inflam inh -100* and DT40 TDP1 CPT inconclusive.
For COC(=O)c1cc(NC(=O)CN(c2ccccc2OC)S(=O)(=O)c2ccccc2)ccc1Cl the results were ELG1 DNA repair 23µM*, Giardia kill 8, TDP1 cell noCPT inconclusive, TDP1 block 9%, IL-1B inflam inh -22 and DT40 TDP1 CPT inconclusive.
Screening O=C(Cc1cccc2ccccc12)OCn1nnc2ccccc2c1=O returned ELG1 DNA repair 18%, Giardia kill 12, TDP1 cell noCPT -4%, TDP1 block -1%, IL-1B inflam inh 14 and DT40 TDP1 CPT -8%.
For O=[N+]([O-])c1ccc2c(c1)C(N1CCOCC1)/C(=C/COc1ccc(F)cc1)O2 (stereo not given) the results were ELG1 DNA repair inconclusive, Giardia kill 3, TDP1 cell noCPT inconclusive, TDP1 block 0%, IL-1B inflam inh inconclusive and DT40 TDP1 CPT -30%.
